FLuc inh-1: Firefly luciferase inhibition profiling of diverse chemical library using quantitative high-throughput screening | purified P. pyralis luciferase, luminescence, biochemical | AID 1347043, 2019 | 2.5% of 76,000 active | Potency, µM (doses to about 115 µM), hits mostly inhibitors; further: nearly all actives have a fitted effect of over 65% in size
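Cell-free enzyme assay, 10nM P. pyralis luciferase, luciferin and ATP each at 10uM. Inhibition profiled over a 6-point titration, read as luminescence.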
3T3 cytotox: Cytotoxic Profiling in NIH 3T3 Cell Line of Diverse Libraries Using Quantitative High-Throughput Screening; NIH 3T3 viability, CellTiter-Glo ATP luminescence, 48-72 h; Potency, µM (titrated, usually from 96.7 µM), actives largely listed as inhibitors; 4.3% of 94,000 active; AID 1345082, 2018; further: nearly all actives have a fitted effect of over 55% in size
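ATP-dependent luminescence (CellTiter-Glo) served as the viability signal for NIH 3T3 cells treated with compound for 48 or 72 hr at 37 °C.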
HEK cytotox: Cytotoxic Profiling in HEK 293 Cell Line of Diverse Libraries Using Quantitative High-Throughput Screening; Potency, µM (titrated, usually from 115 µM), actives largely listed as inhibitors; AID 1345083, 2018; 6.6% of 94,000 active; HEK 293 viability, ATP luminescence (CellTiter-Glo), 48-72 h; further: nearly all actives have a fitted effect of over 60% in size
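Luminescence from cellular ATP, measured with CellTiter-Glo, indicates HEK 293 viability. Cells plated at 250 cells/well are treated with compound for 48 or 72 hr at 37 degree Celsius before reagent addition.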
GPT2 inh: Primary qHTS assay for inhibitors of Glutamate pyruvate transaminase 2 (GPT2); Alanine aminotransferase 2 (Homo sapiens), Q8TD30; Recombinant GPT2, coupled pyruvate oxidase/HRP Amplex Red fluorescence; Potency, µM (titrated, usually from 57.7 µM), actives largely listed as inhibitors; 0.25% of 100,000 active; AID 1671188, 2021; further: nearly all actives have a fitted effect of over 60% in size
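Fluorescence read-out: pyruvate from GPT2 turnover coupled to pyruvate oxidase, HRP and Amplex Red (0.2mM ThPP, 0.2U/mL PO and HRP, 50uM Amplex final). Substrates 250uM a-KG, 2mM L-alanine; enzyme 10ng/uL; 30 min RT.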
hNpr1 antagonist: Natriuretic polypeptide receptor (hNpr1) antagonism - Primary qHTS | HEK293 hNpr1 GloSensor cGMP, ANP-stimulated luminescence | Potency, µM (highest dose often 46.3 µM), most hits filed as inhibitors | 1.6% of 76,000 active | AID 1347048, 2019; calls by dose curve; further: nearly all actives have a fitted effect of over 60% in size
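HEK293 cells stably expressing human Npr1 and cGMP GloSensor pGS-40F, loaded 2 h with 2% GloSensor reagent, given compound 30 min at room temperature. Luminescence read before and 20 min after 0.1 nM hNppA.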
FLuc SDR no ATP: Firefly luciferase (FLuc-C-HiBiT) SDR gain of signal screen - without ATP; shares compounds with FLuc inh-1; Purified FLuc-C-HiBiT, Nano-Glo HiBiT luminescence, no ATP; Potency, µM (doses to about 32.7 µM), usual class: activators; 7.8% of 1,300 active; AID 1963318, 2024; further: nearly all actives have a fitted effect of over 55% in size
FLuc SDR ATP: Firefly luciferase (FLuc-C-HiBiT) SDR gain of signal screen - plus ATP; 8.7% of 1,300 active; shares compounds with FLuc inh-1; Potency, µM (series often up to 32.7 µM), hits mostly activators; purified FLuc-C-HiBiT + ATP, HiBiT complementation luminescence;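 further: signal reports ligand binding via conformational change of the enzyme rather than luciferase catalysis; nearly all actives have a fitted effect of over 55% in size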
FLuc inh-2: Firefly luciferase (FLuc-C-HiBiT) enzymatic inhibition screen - Functional assay | shares compounds with FLuc inh-1 | purified FLuc-C-HiBiT enzyme, luciferin luminescence | Potency, µM (titrated, usually from 32.7 µM), most hits filed as inhibitors | 42% of 1,300 active; further: nearly all actives have a fitted effect of over 70% in size
Hits are given with their value; . = inactive; ? = inconclusive; / = no result shown. A selection: hits, their analogues and other compounds. The true share with any hit is near 10%. Unless noted, the call rests on the fitted dose curve; in most records, active means well fitted curve in the direction sought with a large enough effect; inconclusive means small, poorly fitted or top-dose-only effect, or another doubt; inactive means no such curve, though single readings can be large; an effect the other way counts as inactive or inconclusive.

SMILES	FLuc inh-1	3T3 cytotox	HEK cytotox	GPT2 inh	hNpr1 antagonist	FLuc SDR no ATP	FLuc SDR ATP	FLuc inh-2
Cc1ccc2nc3n(c2c1)[C@@H](CNCc1ccccc1)COC3	.	?	?	.	?	/	/	/
Cc1nnc2ccc(N3CCCC(N[S+](=O)([O-])c4ccccc4)C3)nn12 (centres undefined)	/	.	.	/	/	/	/	/
O=C(NCc1cc2n(n1)CCN(C1CCCCC1)C2)Nc1cccc(F)c1	.	.	.	.	.	/	/	/
O=C(Nc1cccc(Cl)c1)c1cc(-c2ccc3c(c2)OCCO3)on1	/	/	/	/	/	?	?	0.62µM
COc1ccc(Nc2nc(-c3cccc(OC)c3)no2)cc1	2.5µM	.	?	.	?	.	.	7.9µM
O=C1COc2ccc(N3CCOCC3)nc2CN1CCOc1ccccc1	.	?	?	.	.	/	/	/
Cc1ccc(NC(=O)N2CCC(CCNC(=O)C3CC3)CC2)cc1F	11µM	.	.	.	.	?	?	?
Cc1ccc(Cl)cc1NC(=O)c1cc(-c2ccc3c(c2)OCCO3)on1	/	/	/	/	/	?	?	1.8µM
c1ccc(-c2noc(-c3ccc(OC4CNC4)cc3)n2)cc1	0.71µM	22µM	25µM	.	8.9µM	?	?	2.8µM
CCOc1ccc(-n2nc(CO)c(C(=O)NCc3cccc(OC)c3)n2)cc1	/	/	/	/	/	.	.	?
COc1cccc(C(=O)NCCn2ccn3nc(-c4ccc(C)cc4C)cc3c2=O)c1OC	5.6µM	?	?	.	.	.	.	9.9µM
COc1cccc(-c2ccc(C(=O)N3CCC(C(=O)NC4CCCCC4)CC3)cc2)c1	/	?	?	.	/	/	/	/
O=C(Nc1cccc(-c2nc3ccccc3s2)c1)c1cc2ccccc2oc1=O	/	/	/	/	/	.	.	.
COc1cccc(-c2noc(COc3ccccc3Cl)n2)c1	/	/	/	/	/	.	.	?
O=C(NC1CCN(c2ccc3nnc(-c4ccccc4)n3n2)CC1)c1ccccc1F	/	.	?	/	/	/	/	/
COc1cc(OC)cc(C(=O)Nc2cc(-c3nc4ccccc4s3)ccc2OC)c1	/	/	/	/	/	.	.	.
Cc1ccc(OCc2nc(C3CN(C(=O)c4n[nH]c5ccccc45)C3)no2)cc1	8.9µM	20µM	?	.	?	?	?	8.8µM
Cc1ccc(-c2nnc(SCc3ccccc3C#N)o2)cc1	/	/	/	/	/	.	?	2.2µM
O=C1N(c2ccccc2)C[C@H]2CN(Cc3ccccc3)CCN12	14µM	.	.	.	.	.	.	?
Cn1cc(-c2cnn3c(N)c(Br)c(C4CCCNC4)nc23)cn1 (centres undefined)	/	/	/	.	/	/	/	/
C[S+](=O)([O-])N1CCN(C(=O)c2cccc(-c3ccccn3)c2)CC1	/	.	.	.	/	/	/	/
Cc1c(C(=O)Nc2cccc(-c3nc4ccccc4s3)c2)oc2ccccc12	/	/	/	/	/	.	.	.
COCCn1ncc(N2CCC(C(=O)Nc3ccc(C)cc3)C2)cc1=O (centres undefined)	/	.	.	.	/	/	/	/
Cc1ccccc1C(=O)N1CCC(C(=O)N2CCC(N3CCOC3=O)CC2)CC1	/	.	.	.	/	/	/	/
O=C(Nc1cccc(F)c1)N1Cc2[nH]cnc2C[C@H]1c1nc(-c2ccc3c(c2)OCO3)no1	.	?	?	.	.	/	/	/
CC(=O)N1CCC2(CC1)CC(CC(=O)Nc1cccc(F)c1)CCO2 (centres undefined)	/	.	.	.	/	/	/	/
Cc1ccc2c(c1)sc1nc(-c3cc4ccccc4oc3=O)cn12	/	/	/	/	/	.	?	0.248µM
O=C(O)c1ccc(-c2noc(-c3ccccc3C(F)(F)F)n2)cc1	/	/	/	/	/	.	?	?

Source: PubChem BioAssay (National Center for Advancing Translational Sciences (NCATS))
